Consider 8 molecules from PubChem BioAssay.

Active and inactive are the calls of the source.

Test [1] has as its system Plasmodium falciparum Sir2 (PF13_0152, Sir2A). The experiment in a line: Plasmodium falciparum Sir2A binding compounds – biochemical, small-molecule microarray, 635 nm fluorescence, primary screen (AID 1098).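 Further: score merges spot fluorescence intensity with its signal-to-noise ratio.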 The conditions noted are these: fluorescence 635 nm, higher = more signal.
Test [2] can be described thus: probe aDKK1 binding to arrayed compounds – biochemical, biotinylated probe, 635/667 nm fluorescence, primary screen (AID 1099).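 Further: score merges 667nm spot fluorescence with signal to noise across triplicate slides.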 As to conditions: small-molecule microarray, higher = more signal.
A short description of test [3]: probe aCHRDL2 binding to arrayed compounds – biochemical, biotinylated probe, 635/667 nm fluorescence, primary screen (AID 1100). The conditions noted are these: small-molecule microarray, higher = more signal.
Test [4] in a line: change in splice reporter luminescence, either direction, cell-based, HEK293, spliceosome inhibition project, primary screen (AID 1101).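 Further: HEK293 cells carrying a splicing-competent luciferase reporter gene; test concentration not given here.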 As to conditions: HEK293 splicing luciferase reporter, 24 h, higher = more signal, called active from +8 up or from −8 down. For orientation: A reporter such as luciferase makes a cellular process visible.
The target in test [5] is Fibroblast growth factor 10 (Homo sapiens) (UniProt O15520). The experiment in a line: compounds binding fibroblast growth factor 10 – biochemical, small-molecule microarray, 635 nm fluorescence, primary screen (AID 1102). The conditions noted are these: FGF10 binding, fluorescence 635 nm, higher = more signal.
Chain of Fibroblast growth factor 10 (Homo sapiens) (O15520 whole entry, looked up): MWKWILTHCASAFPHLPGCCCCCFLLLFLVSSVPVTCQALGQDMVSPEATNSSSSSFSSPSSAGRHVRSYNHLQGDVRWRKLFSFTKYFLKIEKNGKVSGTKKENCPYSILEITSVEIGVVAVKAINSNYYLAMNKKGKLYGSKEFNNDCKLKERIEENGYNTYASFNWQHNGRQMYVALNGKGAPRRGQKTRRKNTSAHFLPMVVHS
The test system of test [6] is glycogen synthase kinase-3 (GSK3A per assay name; protocol says GSK3B). As to the kind of experiment: compounds binding glycogen synthase kinase-3 – biochemical, small-molecule microarray, 635 nm fluorescence, GSK3A, primary screen (AID 1103). Further: the record names both GSK3A and GSK3B. As to conditions: fluorescence 635 nm, higher = more signal.
Test [7] addresses Epidermal growth factor receptor (Homo sapiens) (UniProt P00533). The experiment in a line: compounds binding epidermal growth factor receptor – biochemical, small-molecule microarray, 635 nm fluorescence, primary screen (AID 1104).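 Further: score merges 667 nm emission intensity with spot signal to noise over triplicate slides.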 As to conditions: EGFR binding, higher = more signal.
The target of test [8] is Follistatin-related protein 3 (Homo sapiens) (UniProt O95633). As to the kind of experiment: compounds binding follistatin-related protein 3 – biochemical, small-molecule microarray, 635 nm fluorescence, primary screen (AID 1105).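 Further: score merges emission near 667 nm and signal to noise per printed spot across three slides.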 As to conditions: FSTL3 binding, higher = more signal.
Chain of Follistatin-related protein 3 (Homo sapiens) (O95633 whole entry, looked up): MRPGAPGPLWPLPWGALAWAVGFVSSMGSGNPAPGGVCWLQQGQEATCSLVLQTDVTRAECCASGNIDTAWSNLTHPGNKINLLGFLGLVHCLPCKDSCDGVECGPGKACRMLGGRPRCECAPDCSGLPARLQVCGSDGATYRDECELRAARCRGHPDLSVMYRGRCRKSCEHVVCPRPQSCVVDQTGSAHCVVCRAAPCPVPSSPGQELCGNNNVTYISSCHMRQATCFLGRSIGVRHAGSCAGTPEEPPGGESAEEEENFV
In test [9] the target is Dickkopf-related protein 1 (Homo sapiens) (UniProt O94907). As to the kind of experiment: small molecules binding DKK1 protein – biochemical, small-molecule microarray, 635 nm fluorescence scan, primary screen (AID 1106).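 Further: score merges emission near 667 nm with signal to noise over three replicate slides.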 As to conditions: higher = more signal.
Chain of Dickkopf-related protein 1 (Homo sapiens) (O94907 whole entry, looked up): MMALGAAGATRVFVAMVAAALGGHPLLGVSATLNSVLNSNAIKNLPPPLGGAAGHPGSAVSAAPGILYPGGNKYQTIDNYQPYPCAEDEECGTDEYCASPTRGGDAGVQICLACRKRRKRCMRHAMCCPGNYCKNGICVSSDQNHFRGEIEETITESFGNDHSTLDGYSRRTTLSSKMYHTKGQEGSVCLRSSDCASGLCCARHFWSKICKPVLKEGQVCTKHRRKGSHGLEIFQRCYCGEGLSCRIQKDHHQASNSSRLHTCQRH
Test [10] concerns Inhibin beta A chain (activin A). The experiment in a line: small molecules binding activin A – biochemical, small-molecule microarray, 635 nm fluorescence scan, primary screen (AID 1107).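 Further: mouse activin A protein probed at 4.33 µg/mL on printed slides; score merges bound-protein fluorescence near 667 nm with spot signal-to-noise.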 The conditions noted are these: INHBA, higher = more signal.
In test [11] the test system is Human papillomavirus type 1a protein E7 (residues 44-93). The experiment in a line: small molecules binding HPV E7 44-93 – biochemical, small-molecule microarray, residues 44-93, 635 nm fluorescence, primary screen (AID 1108).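 Further: E7 fragment applied at 1 µg/mL in TBST for 1 h at 4 C; score combines spot fluorescence with its signal to noise ratio.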 As to conditions: fluorescence 635 nm, higher = more signal.
The nature of test [12]: hepatitis C replication reporter changes, two-sided – Huh7 cells, luciferase reporter, HCV replication inhibitor project, primary screen (AID 1109).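 Further: huh7 hepatoma cells harbouring a luciferase neomycin HCV replicon reporter; luciferase luminescence as measure of HCV replicon replication; test concentration not given here.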 As to conditions: Huh7 HCV replicon luciferase reporter, 48 h; higher = more signal.
For test [13], the target named is Left-right determination factor 2 (Homo sapiens) (UniProt O00292). The experiment in a line: small molecules binding LEFTY2 protein – biochemical, small-molecule microarray, 635 nm fluorescence scan, primary screen (AID 1110). The conditions noted are these: higher = more signal.
Chain of Left-right determination factor 2 (Homo sapiens) (O00292 whole entry, looked up): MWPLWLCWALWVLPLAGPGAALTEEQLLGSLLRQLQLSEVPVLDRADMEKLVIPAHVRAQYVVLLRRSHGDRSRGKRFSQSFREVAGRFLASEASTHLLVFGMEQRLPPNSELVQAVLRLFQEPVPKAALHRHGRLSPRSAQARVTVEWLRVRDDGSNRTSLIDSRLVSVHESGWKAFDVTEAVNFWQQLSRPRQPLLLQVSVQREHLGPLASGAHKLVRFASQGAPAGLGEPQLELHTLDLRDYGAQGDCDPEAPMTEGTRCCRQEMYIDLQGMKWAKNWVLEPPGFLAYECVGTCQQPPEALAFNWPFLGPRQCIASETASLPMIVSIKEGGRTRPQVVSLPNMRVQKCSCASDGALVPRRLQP
For test [14], the target named is Calmodulin-1 (Homo sapiens) (UniProt P0DP23). The experiment in a line: small molecules binding calmodulin-1 with EGTA – biochemical, small-molecule microarray, Cy5-labelled CALM1, profiling panel (AID 1111).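 Further: labelled calmodulin applied in Tris saline Tween buffer holding calcium plus EGTA and DTT.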 The conditions noted are these: Cy5-CALM1 binding fluorescence, higher = more signal.
Test [15] has the same target. The experiment in a line: small molecules binding Ca-loaded calmodulin-1 – biochemical, small-molecule microarray, Cy5-labelled CALM1, plus calcium, artefact control for SMM control-protein annotation, profiling panel (AID 1112).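 Further: score merges spot fluorescence with signal to noise from triplicate slides.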 As to conditions: Cy5-CALM1 binding fluorescence, higher = more signal.
The nature of test [16]: probe aWnt5a binding to arrayed compounds – biochemical, biotinylated probe, 635/667 nm fluorescence, primary screen (AID 1113).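 Further: score merges 667 nm fluorescence intensity with signal-to-noise per printed feature.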 The conditions noted are these: small-molecule microarray, higher = more signal.
Test [17] can be described thus: probe aShh binding to arrayed compounds – biochemical, biotinylated probe, 635/667 nm fluorescence, primary screen (AID 1114).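 Further: probe is biotin-labelled aShh protein from a stem cell growth factor screen; measures binding of labelled protein to compounds printed on the slide; score merges feature fluorescence at 667 nm with signal-to-noise.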 As to conditions: small-molecule microarray, higher = more signal.
Test [18] is described as follows: probe aNog binding to arrayed compounds – biochemical, biotinylated probe, 635/667 nm fluorescence, primary screen (AID 1115).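 Further: probe is biotinylated aNog protein used at 0.15 µg/mL for 1 h at 4 C; z-score combines 667 nm fluorescence of each spot with its signal to noise.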 As to conditions: small-molecule microarray, higher = more signal.
Test [19] concerns the target Torsin-1A-interacting protein 1 (Homo sapiens) (UniProt Q5JTV8). As to the kind of experiment: compound microarray binding of lysate hLAP1 – cell lysate, small-molecule microarray, COS7 lysate, 635/667 nm fluorescence, primary screen (AID 1116). The conditions noted are these: 635 nm fluorescence, higher = more signal.
For test [20], the target named is Alpha-bungarotoxin (Bungarus multicinctus) (UniProt P60615). The experiment in a line: compounds binding labelled alpha-BTX control protein – biochemical, small-molecule microarray, Alexa647 label, 635/667 nm fluorescence, artefact control for SMM control protein annotation, profiling panel (AID 1117). The conditions noted are these: alpha-BTX-A647 binding fluorescence, higher = more signal.
Chain of Alpha-bungarotoxin (Bungarus multicinctus) (P60615 whole entry, looked up): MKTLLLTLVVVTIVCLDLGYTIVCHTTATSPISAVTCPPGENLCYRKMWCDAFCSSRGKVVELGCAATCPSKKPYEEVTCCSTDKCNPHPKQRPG

Chain of Epidermal growth factor receptor (Homo sapiens) (P00533 whole entry, looked up): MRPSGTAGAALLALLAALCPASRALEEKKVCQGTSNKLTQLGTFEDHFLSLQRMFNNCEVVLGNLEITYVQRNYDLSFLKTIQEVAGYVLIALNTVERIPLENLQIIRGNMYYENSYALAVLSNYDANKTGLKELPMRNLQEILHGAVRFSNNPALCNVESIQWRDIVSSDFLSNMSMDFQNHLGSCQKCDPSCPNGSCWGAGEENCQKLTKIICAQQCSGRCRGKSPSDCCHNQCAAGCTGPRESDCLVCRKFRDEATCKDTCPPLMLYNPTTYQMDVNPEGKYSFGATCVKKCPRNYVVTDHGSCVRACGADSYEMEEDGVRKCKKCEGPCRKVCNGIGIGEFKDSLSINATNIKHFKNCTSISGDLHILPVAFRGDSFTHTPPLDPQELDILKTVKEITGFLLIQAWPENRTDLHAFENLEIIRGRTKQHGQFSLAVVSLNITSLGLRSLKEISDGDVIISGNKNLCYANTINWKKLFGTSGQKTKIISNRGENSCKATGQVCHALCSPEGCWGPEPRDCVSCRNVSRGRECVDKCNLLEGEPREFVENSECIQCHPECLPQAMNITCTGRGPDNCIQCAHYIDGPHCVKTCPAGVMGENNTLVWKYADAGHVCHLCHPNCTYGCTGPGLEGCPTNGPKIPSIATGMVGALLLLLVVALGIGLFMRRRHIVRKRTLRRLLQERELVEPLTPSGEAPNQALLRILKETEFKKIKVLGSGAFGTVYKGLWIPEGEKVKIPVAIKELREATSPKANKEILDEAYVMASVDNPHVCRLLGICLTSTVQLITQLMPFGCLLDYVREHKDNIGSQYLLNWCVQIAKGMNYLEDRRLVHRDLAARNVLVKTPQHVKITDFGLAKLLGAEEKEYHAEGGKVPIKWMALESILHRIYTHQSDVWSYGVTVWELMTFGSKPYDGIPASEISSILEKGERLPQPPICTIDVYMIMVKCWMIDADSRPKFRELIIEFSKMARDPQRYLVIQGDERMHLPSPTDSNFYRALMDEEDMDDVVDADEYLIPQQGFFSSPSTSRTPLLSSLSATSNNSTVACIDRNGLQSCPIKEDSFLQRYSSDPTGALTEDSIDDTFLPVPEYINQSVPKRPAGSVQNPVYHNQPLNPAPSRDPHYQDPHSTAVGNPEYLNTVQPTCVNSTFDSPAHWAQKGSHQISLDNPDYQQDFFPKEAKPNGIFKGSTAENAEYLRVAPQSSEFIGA
Chain of Torsin-1A-interacting protein 1 (Homo sapiens) (Q5JTV8 whole entry, looked up): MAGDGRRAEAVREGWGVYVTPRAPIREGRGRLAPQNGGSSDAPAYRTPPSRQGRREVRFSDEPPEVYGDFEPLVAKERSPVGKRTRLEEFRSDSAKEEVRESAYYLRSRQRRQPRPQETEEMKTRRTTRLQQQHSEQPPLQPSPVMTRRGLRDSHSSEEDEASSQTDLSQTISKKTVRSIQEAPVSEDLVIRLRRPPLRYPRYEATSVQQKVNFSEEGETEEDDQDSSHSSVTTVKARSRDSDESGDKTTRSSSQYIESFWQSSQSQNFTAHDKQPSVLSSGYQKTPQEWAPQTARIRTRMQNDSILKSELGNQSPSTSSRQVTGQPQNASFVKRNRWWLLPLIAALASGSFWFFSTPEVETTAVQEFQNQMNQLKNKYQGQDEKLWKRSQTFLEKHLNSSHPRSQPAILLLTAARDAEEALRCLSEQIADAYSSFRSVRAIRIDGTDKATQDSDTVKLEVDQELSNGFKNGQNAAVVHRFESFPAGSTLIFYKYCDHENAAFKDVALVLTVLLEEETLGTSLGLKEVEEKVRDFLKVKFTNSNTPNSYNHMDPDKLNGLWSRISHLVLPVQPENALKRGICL

In the case of `Cc1ccc(N2C(=O)c3ccccc3[C@](C)(C(=O)NCCN3CCOCC3)[C@@H]2c2ccc(CO)cc2)nc1`, the composite z-score is 0.0614 in test [1]; 0.0511 in [2]; 0.858 in [3]; -1.01 in test [5]; -1.73 in [6]; -1.41 in test [7]. Besides, the composite z-score in test [8] was -1.74; in test [9], -0.979; in [10] it was -0.472; in test [11] it was -0.742; in test [13], -1.28; in [14], -0.597. For the same molecule, the composite z-score was -0.583 in test [15]; -0.228 in test [16]; 0.0442 in [17]; -0.244 in [18]; -0.869 in test [19]; -1.44 in test [20]. Besides, the values for the z-score in test [4] and in [12] were 0.219 (inactive) and 0.548, respectively.
Consider `CC(=O)NCCCC[C@@H]1NC(=O)[C@@H]2C[C@H](C(=O)NCc3ccc(F)cc3)[C@H](c3ccc(O)cc3)N2C1=O`, for which the composite z-score in test [1] was 1.51; in test [2], -0.239; in [3], -0.072; in test [5], 0.784; in test [6], 0.767; in [7] it was 0.0059. The composite z-score in [8] was determined as 0.177; in test [9] it was 0.592; in test [10], 0.0015; in test [11], 0.0999; in test [13] it was 0.591; in [14], 0.0633. The composite z-score in test [15] is -0.72; in test [16] it was -0.103; in test [17] it was 0.785; in [18], -0.314; in [19] it was 0.362; in test [20], 0.346. Besides, the z-score in test [4] is -0.661 (inactive); in test [12] it was -0.673.
In the case of `O=C(CS)NCCCCCNC(=O)[C@H]1C[C@H]2C(=O)N[C@@H](Cc3ccccc3)C(=O)N2[C@H]1c1cccc(OCCO)c1`, the composite z-score is 1.4 in test [1]; 0.185 in [2]; 0.373 in [3]; 1.41 in test [5]; 1.36 in [6]; 0.98 in test [7]. The composite z-score was 1.42 in test [8]; 1.61 in [9]; 0.597 in test [10]; 0.729 in test [11]; 1.03 in [13]; -0.137 in test [14]. The composite z-score in test [15] was -0.358; in [16] it was 0.0388; in [17] it was -0.153; in test [18] it was -0.259; in test [19], 1.12; in test [20], 0.656. Also, the figures for the z-score in test [4] and in test [12] were 0.101 (inactive) and -0.24, respectively.
Take `C=CC[C@@]1(C(=O)OC)N=C(c2ccc(OCCCO)cc2)O[C@@H]1c1ccccc1CN=[N+]=[N-]`: the composite z-score in test [1] was 1.55; in test [2] it was -0.0877; in [3], 0.892; in test [5] it was -0.216; in test [6] it was -0.215; in test [7] it was -0.328. Besides, the composite z-score in [8] was 0.201; in test [9] it was -0.231; in test [10] it was 1.15; in [11] it was 1.14; in [13] it was -0.0045; in [14], -0.517. Besides, the composite z-score in [15] was -0.896; in test [16], -0.144; in [17], -0.0553; in test [18] it was -0.24; in test [19], 0.798; in test [20] it was 0.389. Also, the z-score in test [4] was -1.54 (inactive); in test [12], -2.02.
For the molecule `COC(=O)c1c(CC[C@@H](CO)NC(=O)Nc2ncn[nH]2)oc(C(=O)Cc2ccccc2)c1C(=O)OC`, the composite z-score in test [1] is 0.0638; in [2] it was 0.0272; in test [3], -0.0621; in test [5], 1.08; in test [6], 0.938; in test [7], 0.596. Further, the composite z-score in test [8] is 1.01; in [9], 0.957; in test [10], 0.616; in test [11] it was 0.693; in test [13], 0.506; in [14] it was 0.0262. Further, the composite z-score in test [15] was -0.828; in test [16], -0.243; in test [17], 0.158; in test [18] it was -0.0144; in [19] it was -0.0045; in test [20], 0.924. The z-score in [4] is 0.801 (inactive); in test [12] it was 0.0922.
`CC(C)N1C(=O)c2ccccc2[C@](C)(C(=O)NCCCN(C)C)[C@@H]1c1ccc(CO)cc1`: the composite z-score was 0.928 in test [1]; 0.466 in test [2]; 0.665 in [3]; -0.543 in test [5]; 1.4 in test [6]; -0.968 in test [7]. Moreover, the composite z-score in [8] was -0.749; in test [9] it was -1.78; in [10], 0.814; in test [11], -0.0305; in [13], -0.553; in [14] it was 0.0958. Moreover, the composite z-score is -0.0609 in [15]; -0.152 in test [16]; -0.214 in test [17]; -0.546 in [18]; 4.42 in [19]; 1.28 in test [20]. The figures for the z-score in test [4] and in test [12] were -0.297 (inactive) and -0.104, respectively.
On to `CN1C(=O)C2C=CC(C(O)C=Cc3ccc([N+](=O)[O-])cc3)N(N3CCCCC3)C2C1=O` (stereo not given), for which the composite z-score in test [1] worked out at 1.38; in test [2] it was 1.6; in test [3] it was 1.34; in test [5] it was 0.928; in test [6], 1.28; in test [7] it was 0.726. The composite z-score in test [8] stood at 1.1; in test [9], 0.256; in test [10], 1.35; in test [11], 0.974; in [13], 0.443; in [14], 2.44. Further, the composite z-score is 0.925 in test [15]; 0.613 in [16]; 0.926 in test [17]; 1.66 in [18]; 0.856 in test [19]; 2.07 in test [20]. Moreover, the z-score is 1.47 (inactive) in [4] and 0.789 in [12].
For the molecule `O=C(NCC(O)CO)[C@@]1(Cc2ccccc2)N=C(c2ccc(OCCCO)cc2)O[C@H]1c1ccccc1` (stereo not given in full), the composite z-score is 0.616 in test [1]; 1.15 in test [2]; 1.36 in test [3]; 0.698 in [5]; 0.591 in test [6]; -1.2 in test [7]. Also, the composite z-score was -0.378 in test [8]; -0.72 in [9]; 0.661 in [10]; 0.546 in [11]; -1.13 in test [13]; 2.01 in [14]. The composite z-score in [15] is 1.36; in test [16], -0.241; in test [17], 0.334; in test [18] it was -0.57; in test [19], 2.48; in test [20], 1.77. In addition, the z-score in [4] is -0.395 (inactive); in test [12], -0.99.
